Reference: PubChem BioAssay (NCI)
About 83,000 compounds went through this panel and 20% of them were active in at least one assay; those are over-represented in the sample as a whole.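 Assay: single dose, 48 h. Readout: percent growth (0 = no net growth; negative = cell death). Active: <10.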 Unmarked numbers belong to inactive results. Activity calls are given as the source filed them.

Columns and labels:
Test in all cases: NCI-60 one-dose screen, 48 h (100 = growth as untreated, 0 = no growth, -100 = all killed)
Conditions in all cases: 10 µM unless noted
[1] = tested on: HCT-15 colon
[2] = tested on: HT29 colon
[3] = tested on: SNB-19 CNS
[4] = tested on: U251 CNS
[5] = tested on: PC-3 prostate
[6] = tested on: SK-MEL-5 melanoma
[7] = tested on: UACC-62 melanoma
[8] = tested on: LOX IMVI melanoma
[9] = tested on: SK-MEL-28 melanoma

SMILES | growth [1] | growth [2] | growth [3] | growth [4] | growth [5] | growth [6] | growth [7] | growth [8] | growth [9]
COc1ccc(C2c3ccc4ccccc4c3Oc3ncnc(N)c32)cc1 (stereo unspecified) | 88.5% | 104% | 91.2% | 92.8% | 71.9% | 85.5% | 66.9% | 76.5% | 91.9%
COc1cccc(-c2cn3c(ccc4ccccc43)n2)c1 | 21.9% | 20.1% | 38.3% | 38.4% | 34.8% | 9.42% (active) | 34.4% | 31.6% | 60%
C/C(Cc1ccc(Cl)cc1)=C(\c1ccc(OCCN2CCCCCC2)cc1)c1ccc(OC(=O)Cc2ccccc2)cc1 | 32.6% | 9.8% (active) | 74.4% | 42.5% | 54.2% | 84.1% | 75.1% | 78.3% | 71.3%
COc1cccc(-c2nc3sccn3c2-c2ccnc(NCCCNS(=O)(=O)c3ccccc3)c2)c1 | 27.6% | 41.6% | 68.7% | 65.4% | 15.9% | -29.8% (active) | -27.7% (active) | 35.1% | 66.8%
O=C1O[C@H]([C@H](O)CO)C(O)=C1O | 103% | 105% | 95.8% | 101% | 96% | 104% | 98.1% | 94.8% | 117%
CC[C@]12C=CCN3CC[C@@]4(c5ccc(OC)cc5N(C)[C@H]4[C@@](O)(C(=O)OC)[C@@H]1OC(=O)CCC(=O)N[C@@H](Cc1c[nH]c4ccccc14)C(=O)OC)[C@@H]32 | 97.2% | 89.1% | 96.3% | 99.3% | 80.5% | 90.4% | 92% | 84.1% | 37.6%
O=C1/C(=C/c2ccc(F)cc2)CN(C(=O)CCN2CCC(=NO)CC2)C/C1=C\c1ccc(F)cc1 | -58% (active) | -76.2% (active) | -37.9% (active) | -65.1% (active) | -23.9% (active) | -89.6% (active) | -67.2% (active) | -89.6% (active) | -59.1% (active)
Nc1c(C(=O)Nc2cccc3c2OCCO3)sc2nc3c(cc12)C(=O)CCC3 | 30.1% | 13.5% | 33.3% | 33% | 33.9% | 24% | 23.5% | 41.8% | 60%
O=[N+]([O-])c1cccc(-c2nc3sccn3c2-c2ccnc(NCCCNS(=O)(=O)c3cccc(F)c3)n2)c1 | 2.21% (active) | 21.3% | 41.2% | 39.8% | -14% (active) | -71.2% (active) | -37.8% (active) | -17.6% (active) | -4.71% (active)
CC[C@@H](C)OC(=O)c1nn(C(C)=O)c2ccccc12 | 89.9% | 107% | 100% | 99.4% | 103% | 94.1% | 99.2% | 95.6% | 114%
Cc1cc(N/N=C/c2nc(-c3ccc(Cl)cc3)oc2C)c2cc(Cl)ccc2n1 | -52.6% (active) | -51.2% (active) | 29.3% | -54.5% (active) | 67% | 95.1% | 29.7% | -66.7% (active) | 10.3%
Fc1ccc(Cc2ccc(F)cc2)cc1 | 116% | 111% | 102% | 98.5% | 102% | 101% | 101% | 97.9% | 105%
CCCCCCCCCCCCCCCCCCNC(=O)[C@H]1CSC(c2ccc(OC)c(F)c2)N1 (stereo partly specified) | 71% | 8.84% (active) | 65.1% | -53.1% (active) | 54.2% | 23.8% | -86.5% (active) | 30.1% | -74.5% (active)
CN1CCN(Cc2ccc(NC(=O)c3cncc(C#Cc4cncc5nccnc45)c3)cc2C(F)(F)F)CC1 | 40.6% | 22.7% | 92.1% | 76.3% | 67.6% | 41.9% | 16.6% | -7.67% (active) | 13.3%
CCOC(=O)c1cnc2ccc(OC)cc2c1Nc1cccc(S(=O)(=O)NC)c1 | 82.3% | 112% | 89% | 71.6% | 95.3% | 100% | 103% | 99.1% | 85.9%
CCCCCC(=O)Oc1ccc(/C(=C(\C)c2ccccc2)c2ccc(OCCN(CC)CC)cc2)cc1 | 38.6% | 4.26% (active) | 85.3% | 52.1% | 55.7% | 54.4% | 57.4% | 68.8% | 53%
Nc1cc(O)cc2cccnc12 | 110% | 106% | 79.4% | 86.7% | 78.7% | 72.4% | 89.5% | 51.2% | 112%
CC(C)C1=C[C@@]23CC[C@@H]4[C@](C)(CCC[C@@]4(C)C(=O)OCC#CCN4CCCC4)[C@H]2C[C@@H]1[C@H]1C(=O)OC(=O)[C@H]13 | 90.6% | 90.7% | 97.4% | 100% | 77.8% | 91.3% | 82.1% | 89.1% | 101%
C=C1C(=O)O[C@H]2[C@H]1CC/C(Cn1cc(Cn3ccc4cc(Cl)ccc43)nn1)=C\CC[C@@]1(C)O[C@@H]21 | -47.1% (active) | -43.3% (active) | 53.5% | 28.9% | 6.92% (active) | 46.9% | 5.99% (active) | -89.5% (active) | -13.3% (active)
C/C(Cc1ccc(Cl)cc1)=C(\c1ccc(OCCN2CCCCCC2)cc1)c1ccc(OC(=O)C2CCCCC2)cc1 | 39% | 18.4% | 77.6% | 45% | 51.5% | 83.5% | 68.1% | 65.8% | 61.2%
COc1ccc(S(=O)(=O)NCCCNc2cc(-c3c(-c4cccc(OC)c4)nc4sccn34)ccn2)cc1 | 35.7% | 35% | 62.7% | 59.4% | 26.9% | -10.9% (active) | 20.4% | 46.6% | 65.5%
CC(C)(C)n1cc(-c2ccnc(NCCNS(=O)(=O)c3ccccc3)c2)c(-c2cccc(O)c2)n1 | 9.17% (active) | 15.6% | 80.8% | 52% | 41.5% | 23.2% | 70.1% | 20.4% | 60.4%
O=C1c2ccccc2-c2nccc3cc(Cl)nc1c23 | 17.6% | 14.3% | 105% | 32.8% | 8.78% (active) | -89% (active) | 27.7% | -22.5% (active) | 55.8%
COc1ccc(/C=N\NC(=O)CN2CCN(c3cc4c(cc3F)c(=O)c(C(=O)N/N=C/c3ccc(OC)cc3)cn4C3CC3)CC2)cc1 | 76.6% | 90.2% | 86.2% | 95% | 71.9% | 72.2% | 83.3% | 90.1% | 93.9%
COCCOC(=O)C1=C(C)NC(=S)NC1c1ccc2c(c1)OCO2 (stereo unspecified) | 102% | 96.7% | 100% | 104% | 95.7% | 97.6% | 102% | 101% | 114%
Nc1c(C(=O)Nc2ccccc2)sc2nc3c(cc12)CN(CCc1ccccc1)CC3 | 107% | 104% | 95.4% | 91.3% | 88.1% | 92.9% | 86.4% | 87.5% | 106%
Brc1cccc(-c2cc(-c3ccc4c(c3)OCCO4)[nH]n2)c1 | 15.9% [25 µM] | 1.56% [25 µM] (active) | 34% [25 µM] | 22% [25 µM] | 26.3% [25 µM] |  | 36.8% [25 µM] | 34% [25 µM] | 59.7% [25 µM]
CC1=C(C)C(=O)OC([C@](C)(O)[C@]2(O)CC[C@@]3(O)[C@@H]4C[C@H]5O[C@]56CC=CC(=O)[C@]6(C)[C@H]4CC[C@]23COC(=O)c2ccc(C)o2)C1 (stereo partly specified) | -86.2% (active) | -73.6% (active) | -85% (active) | -85.2% (active) | -35% (active) | -80.6% (active) | -83.3% (active) | -95% (active) | -86.1% (active)
